For 7 compounds, growth results are on record in PubChem BioAssay (NCI).

Among the test systems are NCI-H226 lung; NCI-H322M lung; NCI-H460 lung; HOP-92 NSCLC; NCI-H522 lung; A549/ATCC NSCLC; 786-0 renal; COLO 205 colon; DU-145 prostate; MALME-3M melanoma; MDA-MB-231 breast; RXF 393 renal; SF-268 CNS; SF-295 CNS; SF-539 CNS; UACC-257 melanoma; M14 melanoma; HOP-62 NSCLC; K-562 leukemia.
Common to all, as to test: NCI-60 one-dose screen, 48 h (100 = growth as untreated, 0 = no growth, -100 = all killed)
Holding throughout (conditions): 10 µM unless noted

Several values for one entry are separate records, joined by “and”; a condition that tells them apart may be missing. Equal entries are not always repeated. Compounds without any hit were thinned out: in the full panel of roughly 83,000, 20% have a hit.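 Assay: single dose, 48 h. Readout: percent growth (0 = no net growth; negative = cell death). Active: <10.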 Activity calls are given as the source filed them.

`c1ccc(N(c2ccccc2)c2ccccc2)cc1`: the growth in the test on NCI-H226 lung was 104% (inactive); in the test with NCI-H322M lung, 97.6% (inactive); in the test with NCI-H460 lung, 111% (inactive); in the test on HOP-92 NSCLC it was 112% (inactive); in the test with NCI-H522 lung, 95.9% (inactive); with A549/ATCC NSCLC, 99% (inactive). The growth is 97.9% (inactive) in the test on 786-0 renal; 113% (inactive) in the test on COLO 205 colon; 113% (inactive) in the test with DU-145 prostate; 93.8% (inactive) in the test with MALME-3M melanoma; 120% (inactive) in the test on MDA-MB-231 breast; 122% (inactive) with RXF 393 renal. The growth in the test with SF-268 CNS is 106% (inactive); in the test on SF-295 CNS, 92% (inactive); with SF-539 CNS, 104% (inactive); in the test with UACC-257 melanoma it was 104% (inactive); in the test on M14 melanoma it was 100% (inactive).
Take `C1CCCCNCCC1`: the growth was 99.2% (inactive) with NCI-H226 lung; 111% (inactive) with NCI-H322M lung; 116% (inactive) in the test on HOP-62 NSCLC; 118% (inactive) in the test on NCI-H460 lung; 88.3% (inactive) in the test on HOP-92 NSCLC; 115% (inactive) in the test on NCI-H522 lung. Moreover, the growth was 109% (inactive) in the test on 786-0 renal; 121% (inactive) with COLO 205 colon; 118% (inactive) with DU-145 prostate; 104% (inactive) in the test on K-562 leukemia; 106% (inactive) in the test on MALME-3M melanoma; 101% (inactive) in the test with MDA-MB-231 breast. Moreover, the growth with RXF 393 renal is 103% (inactive); with SF-268 CNS, 109% (inactive); in the test with SF-295 CNS, 104% (inactive); in the test with SF-539 CNS, 113% (inactive); with UACC-257 melanoma, 100% (inactive); in the test on M14 melanoma, 105% (inactive).
Regarding `N#CCCOc1ccccc1`, the growth in the test on NCI-H226 lung was 110% (inactive); in the test on HOP-62 NSCLC, 95.3% (inactive); in the test with NCI-H460 lung it was 105% (inactive); in the test on NCI-H522 lung it was 87.7% (inactive); in the test on A549/ATCC NSCLC, 96.7% (inactive); with 786-0 renal, 98.2% (inactive). The growth with COLO 205 colon was 106% (inactive); in the test on DU-145 prostate, 117% (inactive); with K-562 leukemia, 89.6% (inactive); in the test with MALME-3M melanoma it was 95.1% (inactive); in the test with MDA-MB-231 breast, 108% (inactive); with RXF 393 renal it was 114% (inactive). Further, the growth in the test with SF-268 CNS is 102% (inactive); in the test with SF-295 CNS, 101% (inactive); with SF-539 CNS, 96.2% (inactive); in the test with UACC-257 melanoma, 92.6% (inactive); in the test with M14 melanoma, 97.9% (inactive).
`CCN(CC)C(=S)SSC(=S)N(CC)CC`: the growth in the test with NCI-H226 lung was 86.5% (inactive) and 104% (inactive); in the test with NCI-H322M lung it was 84.8% (inactive) and 102% (inactive); in the test with HOP-62 NSCLC, 82.1% (inactive) and 88.7% (inactive); with NCI-H460 lung, 62.4% (inactive) and 111% (inactive); with HOP-92 NSCLC, 90.4% (inactive) and 110% (inactive); in the test with NCI-H522 lung it was 58.1% (inactive) and 88.8% (inactive). Moreover, the growth in the test with 786-0 renal is 91.2% (inactive) and 91.7% (inactive); in the test with COLO 205 colon, 82.9% (inactive) and 106% (inactive); in the test on DU-145 prostate, 83.4% (inactive) and 109% (inactive); with K-562 leukemia, 54.6% (inactive) and 80.5% (inactive); in the test with MALME-3M melanoma, 61.2% (inactive) and 113% (inactive); with MDA-MB-231 breast it was 81.6% (inactive) and 102% (inactive). The growth was 105% (inactive) and 131% (inactive) with RXF 393 renal; 88.1% (inactive) and 95.7% (inactive) in the test on SF-268 CNS; 78.5% (inactive) and 103% (inactive) in the test on SF-295 CNS; 91.5% (inactive) and 92.8% (inactive) in the test on SF-539 CNS; 69.7% (inactive) and 69.5% (inactive) in the test with UACC-257 melanoma; 66.8% (inactive) and 92.4% (inactive) with M14 melanoma.
For the compound `CC(=O)C(/C=N/C(N)=O)=C(/C)O`, the growth in the test with NCI-H226 lung was 111% (inactive); in the test with NCI-H322M lung, 113% (inactive); in the test on NCI-H460 lung, 116% (inactive); in the test with HOP-92 NSCLC it was 119% (inactive); in the test on NCI-H522 lung, 99.6% (inactive); with A549/ATCC NSCLC, 99.6% (inactive). For the same compound, the growth was 104% (inactive) with 786-0 renal; 120% (inactive) with COLO 205 colon; 118% (inactive) in the test on DU-145 prostate; 106% (inactive) with MALME-3M melanoma; 96.5% (inactive) in the test with MDA-MB-231 breast; 114% (inactive) in the test on RXF 393 renal. Further, the growth in the test on SF-268 CNS was 109% (inactive); in the test with SF-295 CNS it was 101% (inactive); in the test with SF-539 CNS, 103% (inactive); in the test on UACC-257 melanoma it was 97.3% (inactive); with M14 melanoma it was 108% (inactive).
Turning to `O=C(Nc1ccc(Cl)cc1)c1cc2ccccc2cc1O`, the growth was 54.4% (inactive) and 42.1% (inactive) with NCI-H226 lung; 17.1% (inactive) and 19.6% (inactive) in the test on NCI-H322M lung; 63.6% (inactive) and 5.51% (active) with HOP-62 NSCLC; 8.06% (active) and -15.7% (active) in the test with NCI-H460 lung; -9.86% (active) in the test with HOP-92 NSCLC; 26.1% (inactive) and -32.3% (active) in the test with NCI-H522 lung. The growth was 68.2% (inactive) and 26.4% (inactive) in the test on A549/ATCC NSCLC; 67.1% (inactive) and -31.9% (active) in the test with 786-0 renal; 91.4% (inactive) and 70.4% (inactive) in the test with COLO 205 colon; 29.6% (inactive) and 10% (inactive) with DU-145 prostate; 14.1% (inactive) and 7.46% (active) in the test with K-562 leukemia; 29.4% (inactive) and 17% (inactive) in the test with MALME-3M melanoma. In addition, the growth was 52.7% (inactive) and 41.7% (inactive) with MDA-MB-231 breast; 53.6% (inactive) and -17% (active) in the test on RXF 393 renal; 53.6% (inactive) and 24.9% (inactive) in the test on SF-268 CNS; 10.2% (inactive) and 3.7% (active) in the test with SF-295 CNS; 22.7% (inactive) and 12.5% (inactive) in the test with SF-539 CNS; 20.7% (inactive) with UACC-257 melanoma. The growth in the test on M14 melanoma is 55% (inactive) and 7.47% (active).
For `CCN(CC)C(=O)c1cccnc1`, the growth is 110% (inactive) in the test on NCI-H226 lung; 123% (inactive) with NCI-H322M lung; 119% (inactive) in the test with HOP-62 NSCLC; 111% (inactive) with NCI-H460 lung; 117% (inactive) in the test on HOP-92 NSCLC; 98.9% (inactive) in the test on NCI-H522 lung. In addition, the growth with A549/ATCC NSCLC is 102% (inactive); with 786-0 renal it was 99.4% (inactive); in the test with COLO 205 colon it was 115% (inactive); in the test with DU-145 prostate it was 119% (inactive); in the test on MALME-3M melanoma it was 104% (inactive); in the test with MDA-MB-231 breast, 106% (inactive). For the same compound, the growth with RXF 393 renal is 123% (inactive); in the test with SF-268 CNS, 108% (inactive); in the test with SF-295 CNS, 99.8% (inactive); in the test on SF-539 CNS it was 99.8% (inactive); in the test with UACC-257 melanoma, 101% (inactive); in the test on M14 melanoma, 103% (inactive).
